Reference: the supplement of paper PMC11172423
A number with no mark means an inactive call.

How the values were obtained:
[1] = test system: Falciformispora senegalensis CBS197.79; assay: growth relative to untreated control; higher = less inhibition, active = 20 or less
Summary of the method: (§1)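 Growth was expressed as metabolic activity relative to the untreated growth control, with both corrected using a blank of medium plus dye. Hyphal fragments of M. mycetomatis MM55 or F. senegalensis CBS197.79 were suspended to 68–72% transmission at 660 nm in colourless RPMI 1640 containing L-glutamine and MOPS. In 96-well plates they were exposed to compound at 100 or 25 µM for 7 days at 37 °C, and viability was read with MTS (2 h, 490 nm) or resazurin (600 nm).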

[2] = test system: Madurella mycetomatis MM55; assay: as above
Summary of the method: as §1

Row | Structure (SMILES) | growth ([1]; 25 µM) | growth ([1]; 100 µM) | growth ([2]; 25 µM) | growth ([2]; 100 µM)
1 | Clc1ccc(Nc2nc3cnc(NC4CC4)nc3n2C2CCNCC2)cc1Cl | 76.9% | 91.4% | 73.7% | 73%
2 | CC(C)Oc1cccc(-c2ccc3nc(Nc4ncccc4N(C)C)cn3c2)n1 | 88.2% | 93.4% | 124% | 84.6%
3 | CCCCCCO[C@@H](C)c1cccc(-c2csc(NC(=O)c3cc(Cl)c(/C=C(\C)C(=O)O)c(Cl)c3)n2)c1OC | 80% | 105% | 81% | 85.9%
4 | Oc1nc2ccccc2n1C1CCN(CCCC(c2ccc(F)cc2)c2ccc(F)cc2)CC1 | 101% | 100% | 7.07% (active) | 64.9%
5 | C=CC(C)(C)C1=C(O)C(=O)c2ccccc2C1=O | 103% | 101% | 98.8% | 164%
6 | CN(C)C1CC(NC(=O)c2ccc(Nc3nccc(-c4ccc(Cl)c(C(F)(F)F)c4)n3)cc2)C1 (configuration not stated) | 96.6% | 102% | 7.71% (active) | 6.2% (active)
7 | COc1ccc2cc1Oc1ccc(cc1)C[C@H]1c3cc(c(OC)cc3CCN1C)Oc1c(OC)c(OC)cc3c1[C@H](C2)N(C)CC3 | 33.4% | 20.6% | 3.29% (active) | 3.62% (active)
8 | CCOC(=O)C1=C(CC)NC2=C(C(=O)CC(C)(C)C2)C1c1ccc(Br)cc1 (configuration not stated) | 82.3% | 87% | 106% | 73.2%
9 | FC(F)(F)CNc1ncc2nc(Nc3cc(Cl)cc(Cl)c3)n(C3CCNCC3)c2n1 | 104% | 107% | 70.4% | 4.54% (active)
10 | Cc1cccc(-c2noc(-c3ccccc3)n2)c1 | 86.3% | 99.4% | 90.6% | 68.5%
11 | C[C@@H]1[C@@H](NC(=O)c2cn3cc(Cl)ccc3n2)C[C@H]2C[C@@H]1C2(C)C | 95.5% | 102% | 69.5% | 7.3% (active)
12 | CC(C)Nc1cc2c(cn1)nc(Nc1cc(Cl)cc(C#N)c1)n2C1CCNCC1 | 97.8% | 106% | 106% | 79.1%
13 | CCNCc1cc(Nc2ccnc3cc(Cl)ccc23)ccc1O | 48.5% | 16.4% (active) | 37% | 2.65% (active)
14 | CO[C@@H]1[C@H](N(C)C(=O)c2ccccc2)C[C@H]2O[C@]1(C)n1c3ccccc3c3c4c(c5c6ccccc6n2c5c31)C(=O)NC4 | 113% | 89.5% | 77.9% | 87.3%
15 | COc1ccc(-c2cc3ncnc(N4CCN(CCN5CCCC5)CC4)c3s2)cc1 | 7.35% (active) | 14.9% (active) | 4.86% (active) | 4.96% (active)
16 | CCN1CCN(C2CCN(C(=O)COc3ccc(-c4ccccc4F)cc3)CC2)CC1 | 99.8% | 6% (active) | 105% | 41.1%
17 | CN(C)CCOc1ccc(/C(=C(/CCCl)c2ccccc2)c2ccccc2)cc1 | 0% (active) | 0% (active) | 7.23% (active) | 6.66% (active)
18 | CN(C)CCCN1c2ccccc2Sc2ccc(Cl)cc21 | 22.7% | 7.45% (active) | 4.01% (active) | 3.82% (active)
19 | CNC(=O)c1cc(Oc2ccc(NC(=O)Nc3ccc(Cl)c(C(F)(F)F)c3)c(F)c2)ccn1 | 109% | 101% | 69.9% | 74.4%
20 | Cc1cnc2nc(NC3COc4ccccc43)nc(NC(C3CC3)C3CC3)c2c1 (configuration not stated) | 83.2% | 33.4% | 7.72% (active) | 8.15% (active)
21 | COc1cccc(-c2ccc(NC(=O)C3=C(C(=O)O)CCC3)c(F)c2)c1 | 109% | 105% | 76.1% | 91.5%
22 | O=c1c(Cl)c(OCc2ccc(Cl)nc2)cnn1-c1ccc(Cl)c(Cl)c1 | 92.2% | 103% | 61.7% | 62.1%
23 | C[C@H](NC(=O)c1cc2ccc(Cl)cc2n1C)c1ccccc1 | 93.6% | 81.7% | 99.6% | 81.1%
